Results filed as inconclusive are left out. Calls of active or inactive are those of the source. Unless noted, calls follow the shape of the dose curve; as a rule, active = well fitted curve in the direction sought with a large enough effect; inconclusive = small, poorly fitted or top-dose-only effect, or another doubt; inactive = no such curve, though single readings can be large; an effect the other way counts as inactive or inconclusive.

In one experiment the target is Aldehyde dehydrogenase, mitochondrial (Homo sapiens) (UniProt P05091). In words: qHTS for Inhibitors of the Aldehyde Dehydrogenase Family (ALDH2) Confirmatory screens (AID 2061303; active = well fitted inhibition curve with a large enough effect; title and protocol of this record describe different tests; also: nearly all actives have a fitted effect of over 45% in size; also: potency is read from the fitted curve at half-maximal effect; as to activity change, negative = inhibition: % is scaled to controls: 0 for no effect and ±100 for the full control effect). The following applies: ALDH inhibition qHTS; series mostly up to 45.4 µM; activity change, negative = inhibition: at the top concentration.
For the compound `N[C@H](C(=O)O)[C@H](O)C(=O)O`, the “activity change, negative = inhibition” value is -16.6% (inactive).

Regarding `CC(C)N(CCC(=O)c1ccc2ccccc2c1)Cc1ccccc1`, the Potency was 3160 nM (active). In the case of `Cc1cn[nH]c1`, the “activity change, negative = inhibition” value was -3.37% (inactive).

System in a further experiment: not listed separately
Description: qHTS for Inhibitors of the Aldehyde Dehydrogenase Family (ALDH1A2, ALDH1A3, ALDH2, ALDH3A1) (AID 2061307). Also: nearly all actives have a fitted effect of over 50% in size. As to Potency: test system not described further here; potency is read from the fitted curve at half-maximal effect. As to activity change, negative = inhibition: % is scaled to controls: 0 for no effect and ±100 for the full control effect. The following applies: ALDH inhibition qHTS; series mostly up to 50.3 µM; activity change, negative = inhibition: at the top concentration.
For `N[C@H](C(=O)O)[C@H](O)C(=O)O`, the “activity change, negative = inhibition” value was 5.11% (inactive).

Consider `O=S(=O)(c1cccc2c(I)cccc12)N1CCCNCC1`, for which the “activity change, negative = inhibition” value is 19.3% (inactive). Turning to `CC(C)N(CCC(=O)c1ccc2ccccc2c1)Cc1ccccc1`, the Potency was 12.7 nM (active).

The next experiment has as its target Aldehyde dehydrogenase, mitochondrial (Homo sapiens) (UniProt P05091). Description: qHTS for Inhibitors of the Aldehyde Dehydrogenase Family (ALDH2) Primary screen (AID 2061308). Also: nearly all actives have a fitted effect of over 55% in size. Also: potency is read from the fitted curve at half-maximal effect.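 As to activity change, negative = inhibition: plate controls were vehicle for no effect and reference inhibitor for full effect.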 As to conditions: ALDH2 enzyme inhibition qHTS, 1536-well; series mostly up to 56 µM; activity change, negative = inhibition: at the top concentration.
As to `CCCc1nn(C)c2c(=O)[nH]c(-c3cc(S(=O)(=O)N4CCN(C)CC4)ccc3OCC)nc12`, the “activity change, negative = inhibition” value is -13.8% (inactive). On to `CC(C)N(CCC(=O)c1ccc2ccccc2c1)Cc1ccccc1`, for which the Potency is 251 nM (active). For the compound `CCCCc1ncc(/C=C(\Cc2cccs2)C(=O)O)n1Cc1ccc(C(=O)O)cc1`, the “activity change, negative = inhibition” value is -3.32% (inactive). As for `N[C@@H](Cn1ccc(=O)c(O)c1)C(=O)O`, the activity change, negative = inhibition is 3.38% [at 5.59 µM] (inactive). On the same count and under the same terms, the figure for `CCN(CC)CCCC(C)Nc1c2ccc(Cl)cc2nc2ccc(OC)cc12` (stereo not drawn) is 8.64% [at 28 µM] (inactive). In the case of `Cc1cc(C(C)(C)C)c(O)c(C)c1CC1=NCCN1`, the “activity change, negative = inhibition” value is -2.3% (inactive). Still for that read-out and setting: the value for `O=C(c1ccc(F)cc1)C1CCN(CCn2c(=O)[nH]c3ccccc3c2=O)CC1` was -15.7% (inactive); that for `O=[N+]([O-])c1ccc(CNc2nc(NCc3cccc(C(F)(F)F)c3)nc3nc[nH]c23)cc1` was -5.96% (inactive).

The target of another experiment is Retinaldehyde dehydrogenase 3 (Homo sapiens) (UniProt P47895). In words: qHTS for Inhibitors of the Aldehyde Dehydrogenase Family (ALDH1A3) Confirmatory screens (AID 2061311). Also: nearly all actives have a fitted effect of over 60% in size. Also: potency is read from the fitted curve at half-maximal effect. As to activity change, negative = inhibition: % is scaled to controls: 0 for no effect and ±100 for the full control effect. The following applies: ALDH inhibition qHTS; series mostly up to 46 µM; activity change, negative = inhibition: at the top concentration.
With `N[C@H](C(=O)O)[C@H](O)C(=O)O`, the “activity change, negative = inhibition” value is -10.7% (inactive). For the compound `CC(C)N(CCC(=O)c1ccc2ccccc2c1)Cc1ccccc1`, the Potency was 283 nM (active). In the case of `Cc1cn[nH]c1`, the “activity change, negative = inhibition” value was -0.28% (inactive).

The next experiment shares this target. Description: qHTS for Inhibitors of the Aldehyde Dehydrogenase Family (ALDH1A3) Validation screen (AID 2061312). Also: % is scaled to controls: 0 for no effect and ±100 for the full control effect; nearly all actives have a fitted effect of over 45% in size. As to conditions: ALDH1A3 enzyme inhibition qHTS validation, fluorescence; series mostly up to 84.7 µM; activity change, negative = inhibition: at the top concentration.
`N[C@@H](CCC(=O)N[C@H](CSN=O)C(=O)NCC(=O)O)C(=O)O`: the “activity change, negative = inhibition” value was -5.57% [at 42.4 µM] (inactive). For the compound `Nc1nc2ccc(Cl)cc2n2c(-c3ccccc3)nnc12`, the “activity change, negative = inhibition” value is 8.71% [at 42.4 µM] (inactive).

As to `Cc1ccccc1/C=C/C1=NCCN1`, the “activity change, negative = inhibition” value was -15.2% [at 42.4 µM] (inactive).

On to `O=C(O)c1cc([N+](=O)[O-])ccc1NCCCc1ccccc1`, for which the “activity change, negative = inhibition” value was -23% [at 42.4 µM] (inactive). On the same count and under the same terms, the value for `O=C(Nc1ccccc1)c1cc([N+](=O)[O-])ccc1Cl` was 26.1% [at 42.4 µM] (inactive).

Turning to `CCCc1nn(C)c2c(=O)[nH]c(-c3cc(S(=O)(=O)N4CCN(C)CC4)ccc3OCC)nc12`, the “activity change, negative = inhibition” value was 1% [at 42.4 µM] (inactive).

Consider `CC(C)C[C@H](NC(=O)C1OC1C(=O)O)C(=O)NCCCCN=C(N)N` (stereo partly drawn), for which the “activity change, negative = inhibition” value is -0.231% [at 42.4 µM] (inactive). Same read-out and setting: the value for `NCCS(=O)O` was -10.5% [at 42.4 µM] (inactive); that for `CC(C)NC[C@H](O)COc1cccc2[nH]ccc12` was 11% [at 42.4 µM] (inactive). On to `N[C@@H](Cn1ccc(=O)c(O)c1)C(=O)O`, for which the Potency entry was “inactive”. As for `O=C1C(SCCO)=C(SCCO)C(=O)c2ccccc21`, the “activity change, negative = inhibition” value was -59.8% [at 42.4 µM] (inactive). For the compound `CCCn1c(=O)c2c(ncn2C)n(CCC)c1=O`, the “activity change, negative = inhibition” value was 10.5% [at 42.4 µM] (inactive). The same measure, in the same setting: the figure for `CCCN(CC1CC1)c1nc(C)nc(Nc2c(Cl)cc(Cl)cc2Cl)c1Cl` is -0.392% [at 42.4 µM] (inactive); for `C[C@@H](O)[C@H]1C(=O)N2C(C(=O)O)=C(SCCN=CN)C[C@H]12` it is -8.03% [at 42.4 µM] (inactive); for `CNCCc1cnc(CCC(c2ccccc2)c2ccccc2)[nH]1` it is -5.42% [at 42.4 µM] (inactive).

For the compound `CC(C)c1cccc(C(C)C)c1N1C(=O)c2ccc(O)cc2C1=O`, the “activity change, negative = inhibition” value is 4.76% [at 42.4 µM] (inactive). Turning to `Cc1cc(C(C)(C)C)c(O)c(C)c1CC1=NCCN1`, the Potency entry was “inactive”. As to `COc1ccc2c(c1)CCC1C2CC[C@@]2(C)C1CC[C@@H]2NCCCCCCN1C(=O)C=CC1=O` (stereo partly drawn), the “activity change, negative = inhibition” value is 6.72% [at 42.4 µM] (inactive). On the same count and under the same terms, the value for `Nc1ccn([C@H]2CC[C@@H](CO)O2)c(=O)n1` was 4.97% [at 42.4 µM] (inactive); that for `Clc1cccc(Cl)c1NC1=NCCN1` was 0.996% [at 42.4 µM] (inactive); that for `O=C(c1ccc(F)cc1)C1CCN(CCn2c(=O)[nH]c3ccccc3c2=O)CC1` was 19.3% [at 42.4 µM] (inactive). Same read-out and setting: the figure for `O=C1NCc2c1c1c3ccccc3[nH]c1c1[nH]c3ccccc3c21` is -13.4% [at 42.4 µM] (inactive); for `O=[N+]([O-])c1ccc(CNc2nc(NCc3cccc(C(F)(F)F)c3)nc3nc[nH]c23)cc1` it is 33.5% [at 42.4 µM] (inactive). On the same count and under the same terms, the figure for `N=c1ccn2c(n1)O[C@H]1[C@H](O)[C@@H](CO)O[C@H]12` is -9.27% [at 42.4 µM] (inactive); for `CSc1ccc2c(c1)N(CCC1CCCCN1C)c1ccccc1S2` (stereo not drawn) it is -0.39% [at 42.4 µM] (inactive); for `O=C1OC(=O)C2C3CCC(O3)C12` (stereo not drawn) it is 0% [at 42.4 µM] (inactive). As for `CNC(=O)[C@H]1O[C@@H](n2cnc3c(NCc4ccc(N)cc4)ncnc32)[C@H](O)[C@@H]1O`, the “activity change, negative = inhibition” value is -6.35% [at 42.4 µM] (inactive). The same measure, in the same setting: the figure for `Nc1ccc2c3c(cccc13)C(=O)NC2=O` is -5.75% [at 42.4 µM] (inactive); for `OCC1NCC(O)C(O)C1O` (stereo not drawn) it is 0.181% [at 42.4 µM] (inactive).

Take `NC1[C@H]2CN(c3nc4c(cc3F)c(=O)c(C(=O)O)cn4-c3ccc(F)cc3F)C[C@@H]12` (stereo partly drawn): the “activity change, negative = inhibition” value was 40.6% [at 42.4 µM] (inactive). The same measure, in the same setting: the figure for `NCC(O)C1CCCCCCC1` (stereo not drawn) is 7.8% [at 42.4 µM] (inactive); for `CCCCCCCCCCCCCCCCCCOC[C@H](COP(=O)([O-])OCC[N+](C)(C)C)OC` it is 22% [at 42.4 µM] (inactive).

Turning to `CN1C2CCC1CC(OC(c1ccccc1)c1ccccc1)C2` (stereo not drawn), the “activity change, negative = inhibition” value was 5.37% [at 42.4 µM] (inactive). Same read-out and setting: the figure for `CC(=O)[C@H]1CCC2C3CC=C4C[C@@H](OS(=O)(=O)O)CC[C@]4(C)C3CC[C@@]21C` (stereo partly drawn) is 21.6% [at 42.4 µM] (inactive).

The next experiment shares this target. In words: qHTS for Inhibitors of the Aldehyde Dehydrogenase Family (ALDH1A3) Primary screen (AID 2061315).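 Also: plate controls were DMSO vehicle for no effect and reference inhibitor for full effect.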 As to conditions: ALDH inhibition qHTS; series mostly up to 56 µM; activity change, negative = inhibition: at the top concentration.
On to `CCCc1nn(C)c2c(=O)[nH]c(-c3cc(S(=O)(=O)N4CCN(C)CC4)ccc3OCC)nc12`, for which the “activity change, negative = inhibition” value is 24.9% (inactive).

`CCCCc1ncc(/C=C(\Cc2cccs2)C(=O)O)n1Cc1ccc(C(=O)O)cc1`: the “activity change, negative = inhibition” value is -11.3% (inactive).

Turning to `N[C@@H](Cn1ccc(=O)c(O)c1)C(=O)O`, the activity change, negative = inhibition was 6.23% [at 5.59 µM] (inactive). As to `CCN(CC)CCCC(C)Nc1c2ccc(Cl)cc2nc2ccc(OC)cc12` (stereo not drawn), the “activity change, negative = inhibition” value was -0.28% [at 28 µM] (inactive). On to `Cc1cc(C(C)(C)C)c(O)c(C)c1CC1=NCCN1`, for which the “activity change, negative = inhibition” value was -2.05% (inactive). Still for that read-out and setting: the figure for `O=C(c1ccc(F)cc1)C1CCN(CCn2c(=O)[nH]c3ccccc3c2=O)CC1` is 3.21% (inactive); for `O=[N+]([O-])c1ccc(CNc2nc(NCc3cccc(C(F)(F)F)c3)nc3nc[nH]c23)cc1` it is 25.6% (inactive).

The record behind these values is PubChem BioAssay (NCATS).
